The supplement of paper PMC10849652
The full data set covers some 7,900 targets. This sample favours those with a hit. About 0.6% of all pairs of compound and target were hits. Values without a mark were called inactive.

Experiments:
Assay in all cases: log2 fold change, soluble protein after heating vs DMSO (PISA); higher = thermal stabilisation; K562 cells, 10 uM, 30 min; active = over 0.2 and 3.5 SD of the protein, either way, in both replicates (recomputed)
saracatinib = compound: CN1CCN(CCOc2cc(OC3CCOCC3)c3c(Nc4c(Cl)ccc5c4OCO5)ncnc3c2)CC1 [saracatinib]
Procedure, shortened: (§1)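 K562 cells at 2×10^6 cells/mL were treated with 10 μM compound for 30 min. Aliquots were heated for 3 min across 48°C-58°C, pooled, and extracted in PBS with 0.5% NP-40 at 4°C; soluble protein was the supernatant after 21,000xg for 90 min. Soluble protein was quantified by TMTpro 16plex LC-MS/MS with channel sums equalised, and reported as log2 fold change in thermal stability against DMSO controls, with values from duplicates.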

sotrastaurin = compound: CN1CCN(c2nc(C3=C(c4c[nH]c5ccccc45)C(=O)NC3=O)c3ccccc3n2)CC1 [sotrastaurin]
Procedure, shortened: as §1

alvocidib = compound: CN1CC[C@H](c2c(O)cc(O)c3c(=O)cc(-c4ccccc4Cl)oc23)[C@H](O)C1 [alvocidib]
Procedure, shortened: as §1

Tubastatin A = compound: CN1CCc2c(c3ccccc3n2Cc2ccc(C(=O)NO)cc2)C1 [Tubastatin A]
Procedure, shortened: as §1

[1] = compound: CNC(=O)C1=CC=CC=C1NC2=NC(=NC=C2Cl)NC3=C(C=C(C=C3)N4CCOCC4)OC
Procedure, shortened: as §1

defactinib = compound: CNC(=O)c1ccc(Nc2ncc(C(F)(F)F)c(NCc3nccnc3N(C)S(C)(=O)=O)n2)cc1 [defactinib]
Procedure, shortened: as §1

rucaparib = compound: CNCc1ccc(-c2[nH]c3cc(F)cc4c3c2CCNC4=O)cc1 [rucaparib]
Procedure, shortened: as §1

[2] = compound: CNc1nc(-c2ccc3c(N)n[nH]c3c2)cc(N2C[C@@H](C(=O)NC3CCCCC3)CC[C@H]2C)n1
Procedure, shortened: as §1

encorafenib = compound: COC(=O)N[C@@H](C)CNc1nccc(-c2cn(C(C)C)nc2-c2cc(Cl)cc(NS(C)(=O)=O)c2F)n1 [encorafenib]
Procedure, shortened: as §1

[3] = compound: COC(=O)[C@H](CCSC)NC(=O)C1=C(C=C(C=C1)NC[C@H](CS)N)C2=CC=CC=C2
Procedure, shortened: as §1

[4] = compound: COC1=CC=C(C=C1)CN2C=CC3=C2C=C(C=C3)C(=O)NO
Procedure, shortened: as §1

filanesib = compound: CON(C)C(=O)N1N=C(c2cc(F)ccc2F)S[C@@]1(CCCN)c1ccccc1 [filanesib]
Procedure, shortened: as §1

zotarolimus = compound: CO[C@H]1C[C@@H]2CC[C@@H](C)[C@@](O)(O2)C(=O)C(=O)N2CCCC[C@H]2C(=O)O[C@H]([C@H](C)C[C@@H]2CC[C@H](n3cnnn3)[C@H](OC)C2)CC(=O)[C@H](C)/C=C(\C)[C@@H](O)[C@@H](OC)C(=O)[C@H](C)C[C@H](C)/C=C/C=C/C=C/1C [zotarolimus]
Procedure, shortened: as §1

idasanutlin = compound: COc1cc(C(=O)O)ccc1NC(=O)[C@@H]1N[C@@H](CC(C)(C)C)[C@](C#N)(c2ccc(Cl)cc2F)[C@H]1c1cccc(Cl)c1F [idasanutlin]
Procedure, shortened: as §1

alisertib = compound: COc1cc(Nc2ncc3c(n2)-c2ccc(Cl)cc2C(c2c(F)cccc2OC)=NC3)ccc1C(=O)O [alisertib]
Procedure, shortened: as §1

[5] = compound: COc1cc2nc(-c3cc(F)ccc3O)nc(N[C@@H]3CNC[C@H]3C(C)(C)O)c2cc1OC
Procedure, shortened: as §1

gefitinib = compound: COc1cc2ncnc(Nc3ccc(F)c(Cl)c3)c2cc1OCCCN1CCOCC1 [gefitinib]
Procedure, shortened: as §1

[6] = compound: COc1cccc2cc(-c3nc([C@H]4CC[C@H](C(=O)O)CC4)n4ncnc(N)c34)[nH]c12
Procedure, shortened: as §1

lapatinib = compound: CS(=O)(=O)CCNCc1ccc(-c2ccc3ncnc(Nc4ccc(OCc5cccc(F)c5)c(Cl)c4)c3c2)o1 [lapatinib]
Procedure, shortened: as §1

pictilisib = compound: CS(=O)(=O)N1CCN(Cc2cc3nc(-c4cccc5[nH]ncc45)nc(N4CCOCC4)c3s2)CC1 [pictilisib]
Procedure, shortened: as §1

UniProt Q8NCW6, sequence (Q8NCW6 whole entry, looked up): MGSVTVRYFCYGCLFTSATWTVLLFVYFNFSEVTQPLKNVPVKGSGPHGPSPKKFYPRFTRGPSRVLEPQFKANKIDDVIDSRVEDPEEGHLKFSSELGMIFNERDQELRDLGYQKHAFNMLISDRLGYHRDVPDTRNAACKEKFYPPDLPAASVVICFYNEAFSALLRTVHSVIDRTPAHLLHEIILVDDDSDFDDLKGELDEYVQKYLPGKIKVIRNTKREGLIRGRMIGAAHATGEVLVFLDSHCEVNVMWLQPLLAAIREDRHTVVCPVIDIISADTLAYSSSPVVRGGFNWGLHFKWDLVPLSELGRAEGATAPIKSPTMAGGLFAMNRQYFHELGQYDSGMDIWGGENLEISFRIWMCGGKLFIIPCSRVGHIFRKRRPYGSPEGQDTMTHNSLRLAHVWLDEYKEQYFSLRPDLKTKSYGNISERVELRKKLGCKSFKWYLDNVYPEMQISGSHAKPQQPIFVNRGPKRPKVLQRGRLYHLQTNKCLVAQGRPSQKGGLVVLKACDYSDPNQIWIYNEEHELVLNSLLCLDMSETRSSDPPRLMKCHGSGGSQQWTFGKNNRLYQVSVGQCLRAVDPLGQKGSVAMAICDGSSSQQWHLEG
UniProt Q9UKD1, sequence (Q9UKD1 whole entry, looked up): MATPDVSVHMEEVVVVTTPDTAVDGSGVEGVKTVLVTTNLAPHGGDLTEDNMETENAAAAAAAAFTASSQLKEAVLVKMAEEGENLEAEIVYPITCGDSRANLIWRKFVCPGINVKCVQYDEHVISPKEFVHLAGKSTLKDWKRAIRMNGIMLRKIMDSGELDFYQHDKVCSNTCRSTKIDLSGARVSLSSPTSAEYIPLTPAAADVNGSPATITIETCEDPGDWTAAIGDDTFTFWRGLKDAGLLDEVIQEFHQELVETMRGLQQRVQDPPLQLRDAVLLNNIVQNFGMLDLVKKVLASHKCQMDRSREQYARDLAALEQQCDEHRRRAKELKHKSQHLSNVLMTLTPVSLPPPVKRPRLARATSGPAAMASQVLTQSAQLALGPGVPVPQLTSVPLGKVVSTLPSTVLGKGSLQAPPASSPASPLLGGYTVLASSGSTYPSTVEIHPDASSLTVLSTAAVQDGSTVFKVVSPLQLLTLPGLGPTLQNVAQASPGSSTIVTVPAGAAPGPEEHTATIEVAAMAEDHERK
UniProt P23327, sequence (P23327 whole entry, looked up): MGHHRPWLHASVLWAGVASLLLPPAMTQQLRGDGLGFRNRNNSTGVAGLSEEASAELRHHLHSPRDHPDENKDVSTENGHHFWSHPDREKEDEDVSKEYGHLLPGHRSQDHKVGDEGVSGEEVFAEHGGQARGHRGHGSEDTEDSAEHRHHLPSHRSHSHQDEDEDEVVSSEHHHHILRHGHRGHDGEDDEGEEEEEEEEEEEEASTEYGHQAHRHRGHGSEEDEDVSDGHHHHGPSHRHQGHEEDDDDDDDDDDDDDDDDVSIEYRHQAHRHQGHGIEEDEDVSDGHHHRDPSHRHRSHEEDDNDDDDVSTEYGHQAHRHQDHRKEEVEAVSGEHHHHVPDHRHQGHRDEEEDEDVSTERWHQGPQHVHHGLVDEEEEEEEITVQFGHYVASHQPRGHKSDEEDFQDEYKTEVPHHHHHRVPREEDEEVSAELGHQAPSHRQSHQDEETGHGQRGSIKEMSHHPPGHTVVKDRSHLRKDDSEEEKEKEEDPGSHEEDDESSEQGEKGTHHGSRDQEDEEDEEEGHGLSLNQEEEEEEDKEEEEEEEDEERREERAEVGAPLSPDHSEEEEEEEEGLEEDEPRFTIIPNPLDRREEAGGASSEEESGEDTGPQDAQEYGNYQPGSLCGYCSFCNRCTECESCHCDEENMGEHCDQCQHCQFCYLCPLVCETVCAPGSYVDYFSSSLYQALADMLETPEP
UniProt P01112, sequence (P01112 whole entry, looked up): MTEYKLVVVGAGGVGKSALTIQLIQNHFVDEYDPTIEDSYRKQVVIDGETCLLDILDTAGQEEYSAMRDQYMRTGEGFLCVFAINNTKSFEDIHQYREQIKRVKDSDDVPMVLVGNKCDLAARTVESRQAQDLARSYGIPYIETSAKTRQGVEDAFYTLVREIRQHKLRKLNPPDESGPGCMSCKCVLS
UniProt P00367, sequence (P00367 whole entry, looked up): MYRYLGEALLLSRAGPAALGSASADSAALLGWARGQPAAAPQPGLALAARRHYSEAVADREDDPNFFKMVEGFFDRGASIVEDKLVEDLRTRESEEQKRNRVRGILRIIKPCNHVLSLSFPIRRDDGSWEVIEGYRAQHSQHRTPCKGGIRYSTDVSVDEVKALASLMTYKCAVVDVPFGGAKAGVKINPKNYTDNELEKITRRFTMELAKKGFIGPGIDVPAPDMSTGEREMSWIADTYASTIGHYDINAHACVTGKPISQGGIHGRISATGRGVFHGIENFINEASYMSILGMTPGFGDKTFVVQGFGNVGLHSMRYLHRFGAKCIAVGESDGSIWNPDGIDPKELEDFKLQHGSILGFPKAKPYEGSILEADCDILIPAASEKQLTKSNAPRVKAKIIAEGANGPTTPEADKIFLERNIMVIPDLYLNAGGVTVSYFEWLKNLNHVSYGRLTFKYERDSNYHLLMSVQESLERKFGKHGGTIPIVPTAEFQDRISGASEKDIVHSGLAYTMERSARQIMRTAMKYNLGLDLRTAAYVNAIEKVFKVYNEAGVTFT
UniProt P07686, sequence (P07686 whole entry, looked up): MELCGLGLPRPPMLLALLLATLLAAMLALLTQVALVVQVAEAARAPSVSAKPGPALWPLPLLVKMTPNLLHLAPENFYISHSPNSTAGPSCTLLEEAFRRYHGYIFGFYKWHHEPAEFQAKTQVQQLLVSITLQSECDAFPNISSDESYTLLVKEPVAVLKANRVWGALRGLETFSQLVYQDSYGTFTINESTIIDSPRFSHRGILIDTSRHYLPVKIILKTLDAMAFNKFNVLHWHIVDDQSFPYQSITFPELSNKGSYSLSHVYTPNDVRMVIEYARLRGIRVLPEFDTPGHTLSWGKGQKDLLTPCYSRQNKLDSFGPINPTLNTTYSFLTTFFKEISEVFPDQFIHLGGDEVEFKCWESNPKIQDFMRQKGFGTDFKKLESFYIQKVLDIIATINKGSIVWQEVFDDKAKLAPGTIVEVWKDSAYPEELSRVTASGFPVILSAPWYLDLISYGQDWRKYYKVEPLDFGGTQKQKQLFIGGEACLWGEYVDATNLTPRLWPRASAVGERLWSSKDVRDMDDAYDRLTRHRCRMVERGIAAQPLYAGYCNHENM
UniProt O94925, sequence (O94925 whole entry, looked up): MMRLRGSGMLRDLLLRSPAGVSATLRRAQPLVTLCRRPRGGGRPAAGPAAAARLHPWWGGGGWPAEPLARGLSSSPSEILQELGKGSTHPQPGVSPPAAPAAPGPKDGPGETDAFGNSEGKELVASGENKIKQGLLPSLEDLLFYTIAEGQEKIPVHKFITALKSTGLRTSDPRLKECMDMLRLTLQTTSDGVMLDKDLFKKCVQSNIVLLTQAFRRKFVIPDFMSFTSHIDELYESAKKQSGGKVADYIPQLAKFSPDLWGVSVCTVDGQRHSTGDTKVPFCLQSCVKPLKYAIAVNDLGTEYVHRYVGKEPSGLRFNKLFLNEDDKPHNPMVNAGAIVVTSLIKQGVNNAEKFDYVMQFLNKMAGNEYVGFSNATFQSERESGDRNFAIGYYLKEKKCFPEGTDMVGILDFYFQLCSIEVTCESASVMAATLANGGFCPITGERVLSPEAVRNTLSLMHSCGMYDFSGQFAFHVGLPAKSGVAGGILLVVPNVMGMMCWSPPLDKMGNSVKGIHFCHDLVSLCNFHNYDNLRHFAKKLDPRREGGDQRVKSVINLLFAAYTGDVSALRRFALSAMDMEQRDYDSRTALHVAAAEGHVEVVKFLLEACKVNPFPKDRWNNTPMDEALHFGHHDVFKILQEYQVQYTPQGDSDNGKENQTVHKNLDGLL
UniProt P09105, sequence (P09105 whole entry, looked up): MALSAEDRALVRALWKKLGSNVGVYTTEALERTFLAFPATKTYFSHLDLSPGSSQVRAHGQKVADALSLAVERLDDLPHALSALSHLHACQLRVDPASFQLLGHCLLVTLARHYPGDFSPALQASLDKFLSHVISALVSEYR
UniProt Q9NP66, sequence (Q9NP66 whole entry, looked up): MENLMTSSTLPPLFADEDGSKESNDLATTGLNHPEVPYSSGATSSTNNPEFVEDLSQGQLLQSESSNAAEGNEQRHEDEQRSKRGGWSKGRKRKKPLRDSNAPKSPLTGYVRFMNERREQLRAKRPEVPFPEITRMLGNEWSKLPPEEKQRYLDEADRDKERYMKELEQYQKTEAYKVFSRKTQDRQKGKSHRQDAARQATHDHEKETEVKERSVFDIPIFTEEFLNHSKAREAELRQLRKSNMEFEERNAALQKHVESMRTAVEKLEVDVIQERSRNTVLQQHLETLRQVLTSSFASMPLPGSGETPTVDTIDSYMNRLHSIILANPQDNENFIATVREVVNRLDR
UniProt P15976, sequence (P15976 whole entry, looked up): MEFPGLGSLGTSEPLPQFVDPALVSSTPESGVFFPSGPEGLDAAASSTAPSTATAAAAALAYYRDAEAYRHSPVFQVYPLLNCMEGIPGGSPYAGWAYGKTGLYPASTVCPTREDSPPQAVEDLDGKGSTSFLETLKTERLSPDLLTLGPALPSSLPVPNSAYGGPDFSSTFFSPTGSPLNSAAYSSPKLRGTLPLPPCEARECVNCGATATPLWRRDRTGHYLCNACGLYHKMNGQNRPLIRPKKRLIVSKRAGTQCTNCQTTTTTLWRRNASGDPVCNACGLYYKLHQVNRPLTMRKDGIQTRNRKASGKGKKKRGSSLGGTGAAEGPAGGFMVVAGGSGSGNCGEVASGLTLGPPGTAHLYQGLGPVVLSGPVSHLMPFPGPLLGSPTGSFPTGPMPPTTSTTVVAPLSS
UniProt Q9Y680, sequence (Q9Y680 whole entry, looked up): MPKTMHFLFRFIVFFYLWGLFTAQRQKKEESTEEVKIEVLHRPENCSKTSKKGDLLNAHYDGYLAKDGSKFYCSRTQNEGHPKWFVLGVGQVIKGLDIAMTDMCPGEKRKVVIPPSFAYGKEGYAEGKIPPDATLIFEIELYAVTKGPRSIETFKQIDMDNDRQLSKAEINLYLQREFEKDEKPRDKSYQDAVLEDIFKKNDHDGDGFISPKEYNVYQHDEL

| Target | log2 fold change (saracatinib) | log2 fold change (sotrastaurin) | log2 fold change (alvocidib) | log2 fold change (Tubastatin A) | log2 fold change [1] | log2 fold change (defactinib) | log2 fold change (rucaparib) | log2 fold change [2] | log2 fold change (encorafenib) | log2 fold change [3] | log2 fold change [4] | log2 fold change (filanesib) | log2 fold change (zotarolimus) | log2 fold change (idasanutlin) | log2 fold change (alisertib) | log2 fold change [5] | log2 fold change (gefitinib) | log2 fold change [6] | log2 fold change (lapatinib) | log2 fold change (pictilisib) |
| --- | --- | --- | --- | --- | --- | --- | --- | --- | --- | --- | --- | --- | --- | --- | --- | --- | --- | --- | --- | --- |
| GATD1 (UniProt Q8NB37) | 0.077 | 0.057 | -0.084 | 0.06 | -0.079 | 0.001 | -0.004 | -0.022 | 0 | 0.011 | -0.104 | 0.022 | -0.004 | -0.038 | -0.001 | 0.018 | -0.014 | 0.052 | -0.064 | 0.08 |
| HMG20A (UniProt Q9NP66) | 0.038 | -0.106 | -0.075 | 0.018 | 0.005 | 0.029 | -0.323 | -0.015 | -0.109 | -0.009 | -0.045 | 0.05 | 0.078 | -0.21 | -0.016 | 0.147 | 0.065 | -0.021 | -0.088 | 0.145 |
| HP1BP3 (UniProt Q5SSJ5) | -0.045 | -0.071 | 0.039 | 0.06 | -0.045 | 0.227 | -0.041 | -0.001 | 0.075 | -0.098 | 0.041 | 0.145 | -0.003 | 0.095 | -0.069 | -0.053 | 0.154 | -0.024 | 0.044 | 0.04 |
| FKBP7 (UniProt Q9Y680) | 0.073 | 0.056 | 0 | -0.026 | 0.008 | -0.032 | 0.01 | 0.031 | 0.044 | 0.036 | -0.152 | -0.036 | -0.029 | 0.047 | -0.063 | 0.047 | 0.086 | 0.003 | -0.065 | -0.007 |
| GLS isoform 3 (UniProt O94925) | -0.025 | -0.027 | -0.246 | 0.14 | -0.025 | -0.139 | -0.045 | -0.063 | 0.039 | 0 | -0.021 | -0.029 | 0.008 | -0.26 | -0.003 | 0.216 | 0.041 | 0.031 | 0 | 0.078 |
| HEXB (UniProt P07686) | 0 | 0.029 | -0.004 | -0.101 | 0.017 | -0.002 | -0.078 | -0.033 | 0.01 | -0.001 | 0.012 | -0.092 | -0.042 | 0.018 | -0.058 | 0.017 | 0.005 | 0.044 | -0.001 | 0.021 |
| HRC (UniProt P23327) | 0.063 | 0.057 | 0.02 | -0.125 | 0.009 | -0.011 | 0.01 | -0.057 | -0.066 | 0.043 | -0.089 | 0.019 | -0.032 | 0.035 | -0.059 | -0.008 | 0.035 | -0.007 | -0.039 | 0.017 |
| HEXA (UniProt P06865) | 0.031 | 0.098 | 0.005 | -0.145 | -0.012 | -0.008 | -0.07 | -0.018 | 0.003 | 0.016 | 0.028 | -0.066 | -0.015 | -0.012 | -0.095 | 0.01 | -0.005 | 0.035 | 0 | 0.03 |
| FNTA (UniProt P49354) | 0.084 | 0.141 | -0.006 | -0.068 | -0.028 | 0.019 | -0.243 | -0.016 | -0.239 | 0.561 (active) | 0.162 | 0.069 | 0.019 | -0.062 | -0.074 | -0.01 | 0.056 | 0.044 | 0.04 | -0.005 |
| HBQ1 (UniProt P09105) | -0.029 | 0.007 | -0.034 | -0.011 | -0.013 | -0.009 | -0.027 | 0.008 | -0.007 | 0.028 | -0.034 | -0.027 | 0.051 | -0.023 | -0.115 | -0.05 | 0.033 | 0.091 | 0.001 | -0.012 |
| HRAS (UniProt P01112) | 0.002 | 0.091 | -0.075 | 0.014 | -0.015 | -0.012 | 0.072 | 0.077 | -0.042 | 0.062 | 0.008 | -0.023 | -0.049 | 0.075 | -0.157 | -0.044 | 0.021 | -0.015 | 0.076 | 0.012 |
| GATA1 (UniProt P15976) | 0.097 | -0.042 | 0.128 | -0.049 | 0.104 | 0.088 | 0.086 | -0.014 | 0.054 | 0 | -0.023 | 0.001 | -0.05 | -0.034 | 0.02 | 0.07 | 0.014 | -0.087 | 0.008 | -0.021 |
| GALNT11 (UniProt Q8NCW6) | -0.025 | -0.024 | 0 | 0.028 | 0.033 | -0.187 | -0.047 | 0.01 | -0.064 | -0.055 | -0.012 | -0.028 | -0.019 | -0.042 | 0 | 0.052 | 0.013 | 0.062 | -0.011 | 0.026 |
| GMEB2 (UniProt Q9UKD1) | 0.018 | -0.019 | -0.197 | 0.051 | -0.065 | -0.156 | 0.275 (active) | -0.023 | -0.007 | 0.008 | -0.027 | 0.04 | 0.03 | 0.073 | -0.009 | 0.053 | 0.038 | 0.027 | -0.022 | 0.101 |
| GTF2E1 (UniProt P29083) | -0.026 | -0.11 | -0.148 | 0.064 | 0 | -0.272 | -0.126 | -0.047 | 0.199 | -0.099 | 0.042 | 0.01 | 0.004 | -0.032 | -0.026 | 0.06 | 0.013 | 0.012 | -0.037 | -0.002 |
| GLUD1 (UniProt P00367) | 0.161 | 0.14 | -0.002 | -0.04 | 0.096 | 0.041 | -0.099 | 0.089 | -0.056 | 0.002 | -0.012 | -0.118 | -0.007 | -0.047 | -0.039 | -0.001 | 0.076 | 0.057 | 0.178 | 0.367 (active) |
